These results are taken from PubChem BioAssay.

A short description of assay [1]: P. berghei load reduction in hepatocytes – cell-based, HepG2, luciferase luminescence, HepG2 viability, primary screen (AID 624349; in the data active means parasite load remaining mostly below about 12%, no sharp cut-off; inactive means mostly above about 10%;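 further: 100% = mean of DMSO negative control wells on the same plate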). The settings on record: P. berghei liver stage in HepG2, luciferase luminescence, concentration not given here; parasite load remaining: stronger effect = lower value; viability: measured here: HepG2 viability without parasites.
Assay [2] is described as follows: signal quenchers or enhancers, Cy5 substrate/SSB – biochemical, NIH Clinical Collection, E. coli SSB, artefact control for HCV NS3 helicase inhibitor project (AID 743268; call rule not given here). Conditions: Cy5-oligo bound E. coli SSB, fluorescence interference.
Assay [3] deals with Hepatitis C virus NS3 helicase. The assay is described as follows: blockers of NS3h binding to DNA – biochemical, fluorescence polarization, NIH Clinical Collection, primary screen (AID 743270; call rule not given here). Conditions: NS3 helicase binding to Cy5-dT15 DNA, stronger effect = higher value, concentration not given here.
For assay [4], the target named is Single-stranded DNA-binding protein (Escherichia coli (strain K12)) (UniProt P0AGE0). As to the kind of experiment: SSB-ssDNA binding inhibitors – biochemical, fluorescence polarization, NIH Clinical Collection, counter-screen for HCV NS3 helicase inhibitor project (AID 743271; in the data active means inhibition above about 28%). The settings on record: E. coli SSB-DNA binding, stronger effect = higher value, concentration not given here.

Assay [5] in a line: compounds distorting NS3 helicase fluorescence signal – biochemical, NIH Clinical Collection, artefact control for HCV NS3 helicase inhibitor project (AID 743272; call rule not given here;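 further: HCV NS3 helicase with a Cy5 labelled single stranded DNA probe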). Conditions: fluorescence interference counterscreen, HCV NS3 helicase assay; stronger effect = lower value.
Assay [6] deals with 6-phosphogluconate dehydrogenase, decarboxylating (Homo sapiens) (UniProt P52209). As to the kind of experiment: inhibition of human phosphogluconate dehydrogenase – biochemical, recombinant enzyme, NADPH absorbance, primary screen (AID 1159550;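 active means at least 20% inhibition of 6-phosphogluconate dehydrogenase activity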). The settings on record: recombinant 6PGD, NADPH absorbance 341 nm; at 10 µM; stronger effect = higher value.
Assay [7] in a line: modulation of C. elegans fzo-1 (AID 1259413; call rule not given here;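 further: fzo-1 mutant C. elegans worms in liquid wells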). The settings on record: C. elegans fzo-1 modulator screen, mean read-out; stronger effect = higher value.
The nature of assay [8]: EMT-state selective cytotoxicity in co-culture – imaging, PC-3E GFP, TEM4-18 mCherry, primary screen (AID 1345086;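 active means compounds killing one labelled cell type while sparing the other, by normalised counts and ratio limits, not self-fluorescent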;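 on all read-outs here: cells exposed to compound for 72 h before imaging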;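 on red/green cell ratio (normalised): normalised mesenchymal count divided by normalised epithelial count so high means epithelial killing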). Conditions: PC-3E GFP / TEM4-18 mCherry co-culture, imaging cell counts, at 1 µM; for red/green cell ratio (normalised): actives lie on both sides, counts scaled to control wells, 1 = unselective.
Assay [9] in a line: viability loss with induced miR-34 in A549 – imaging, A549 dox-inducible miR-34, nuclei and caspase counts, primary screen (AID 1347080;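 active means compounds whose cell count with miR-34 switched on is under 0.7 times the count with it off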). The settings on record: A549 miR-34 inducible, Hoechst nuclei count, 48 h.
Assay [10] can be described thus: drug combination growth inhibition, ovarian cancer – cell-based, oncology-focused library, rucaparib conditional, profiling panel (AID 1508598). Conditions: patient-derived ovarian cancer cells, CellTiter-Glo viability, 144 h, stronger effect = lower value.
Assay [11] concerns the target Mitogen-activated protein kinase 7 (Homo sapiens) (UniProt Q13164). The assay is described as follows: Gal4-ERK5 driven luciferase induction – cell-based, HTS, primary screen (AID 1508626;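 active means luciferase signal above three times the same-plate solvent-only control wells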;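 further: luciferase driven by Gal4-ERK5 fusion binding five Gal4 sites before minimal TATA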). The settings on record: HeLa Gal4-ERK5 transactivation, 18 h, at 5 µM, stronger effect = higher value.
Assay [12] is described as follows: galactose survival enhancers in mitochondrial complex I cybrids – cell-based, galactose medium, ATP luminescence, primary screen (AID 1645843;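 active means z-score of at least 1.8 in each of two replicates, scored against plate mean and spread of sample wells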;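 further: positive z means more ATP and so rescue of galactose-driven cybrid death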). The settings on record: complex I mutant cybrid cells, 72 h, stronger effect = higher value.
In a further assay the test system is F380Y. As to the kind of experiment: BK channel mutant inhibitors and activators – cell-based, U2OS BacMam, thallium flux, beta subunits, selectivity assay, profiling panel (AID 1259406;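 active means thallium flux through the channel raised or lowered by more than 3 SD from vehicle-only wells, actives on both sides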;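 further: initial slope of Thallos dye fluorescence rise after thallium is added; log ratio against the mean of 0.3% DMSO vehicle wells on the same plate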). The settings on record: U2OS BacMam BK variants, at 30 µM.
The next assay has as its system F380Y/beta2Delta. The description is as above. The settings on record: U2OS BacMam BK variants, at 30 µM.
In assay [13] the target is Calcium-activated potassium channel subunit alpha-1 (Homo sapiens) + Leucine-rich repeat-containing protein 26 (Homo sapiens) (UniProt Q12791+Q2I0M4). The assay is described as above. Conditions: U2OS BacMam BK variants, F380Y/Slo1WT/gamma1, at 30 µM.
For a further assay, the system named is R275C. Described as above. The settings on record: U2OS BacMam BK variants, at 30 µM.
In another assay the test system is R275C/beta1. The description is as above. Conditions: U2OS BacMam BK variants, at 30 µM.
A further assay deals with R275C/beta2Delta. Described as above. The settings on record: U2OS BacMam BK variants, at 30 µM.
[14] abbreviates: measured here: epithelial PC-3E GFP cell survival.
[15] abbreviates: measured here: mesenchymal TEM4-18 mCherry cell survival.
[16] abbreviates: stronger effect = lower value, cell number ratio, induced over uninduced.
The mark [17] stands for this setting: measured here: relative caspase fold change +Dox/-Dox.
The mark [18] stands for this setting: measured here: total cells with miR-34 induction, stronger effect = lower value.
Setting [19] is: measured here: total cells without miR-34 induction.

The source made the active and inactive calls.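 How the source made its calls, unless noted: active means normalized viability below 100% at a tested concentration; inactive means the rest.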

Sequence of 6-phosphogluconate dehydrogenase, decarboxylating (Homo sapiens) (P52209 whole entry, looked up): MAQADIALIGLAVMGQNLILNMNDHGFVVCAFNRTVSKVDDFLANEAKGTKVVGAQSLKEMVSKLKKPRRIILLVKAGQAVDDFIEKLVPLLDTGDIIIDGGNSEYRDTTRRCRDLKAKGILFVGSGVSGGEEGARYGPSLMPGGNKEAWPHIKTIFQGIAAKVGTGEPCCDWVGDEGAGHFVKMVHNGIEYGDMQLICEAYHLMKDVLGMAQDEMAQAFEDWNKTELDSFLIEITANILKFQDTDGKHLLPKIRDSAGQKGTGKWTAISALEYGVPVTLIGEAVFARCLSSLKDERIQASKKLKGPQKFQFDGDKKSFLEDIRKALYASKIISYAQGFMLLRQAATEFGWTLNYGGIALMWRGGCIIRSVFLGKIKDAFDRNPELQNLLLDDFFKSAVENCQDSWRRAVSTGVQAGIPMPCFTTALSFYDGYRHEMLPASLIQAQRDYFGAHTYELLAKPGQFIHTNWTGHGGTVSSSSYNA
Sequence of Calcium-activated potassium channel subunit alpha-1 (Homo sapiens) + Leucine-rich repeat-containing protein 26 (Homo sapiens) (Q2I0M4 whole entry, looked up, one chain of several): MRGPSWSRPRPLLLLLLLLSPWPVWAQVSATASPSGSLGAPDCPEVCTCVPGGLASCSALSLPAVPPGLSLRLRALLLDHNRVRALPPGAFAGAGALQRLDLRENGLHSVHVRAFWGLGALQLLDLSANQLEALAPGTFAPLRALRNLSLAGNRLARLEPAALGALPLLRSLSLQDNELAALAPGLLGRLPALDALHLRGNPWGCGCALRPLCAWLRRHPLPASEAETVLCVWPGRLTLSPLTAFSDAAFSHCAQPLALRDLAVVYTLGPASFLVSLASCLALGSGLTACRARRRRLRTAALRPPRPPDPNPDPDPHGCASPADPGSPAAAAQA
Sequence of Mitogen-activated protein kinase 7 (Homo sapiens) (Q13164 whole entry, looked up, the tested form may be a part): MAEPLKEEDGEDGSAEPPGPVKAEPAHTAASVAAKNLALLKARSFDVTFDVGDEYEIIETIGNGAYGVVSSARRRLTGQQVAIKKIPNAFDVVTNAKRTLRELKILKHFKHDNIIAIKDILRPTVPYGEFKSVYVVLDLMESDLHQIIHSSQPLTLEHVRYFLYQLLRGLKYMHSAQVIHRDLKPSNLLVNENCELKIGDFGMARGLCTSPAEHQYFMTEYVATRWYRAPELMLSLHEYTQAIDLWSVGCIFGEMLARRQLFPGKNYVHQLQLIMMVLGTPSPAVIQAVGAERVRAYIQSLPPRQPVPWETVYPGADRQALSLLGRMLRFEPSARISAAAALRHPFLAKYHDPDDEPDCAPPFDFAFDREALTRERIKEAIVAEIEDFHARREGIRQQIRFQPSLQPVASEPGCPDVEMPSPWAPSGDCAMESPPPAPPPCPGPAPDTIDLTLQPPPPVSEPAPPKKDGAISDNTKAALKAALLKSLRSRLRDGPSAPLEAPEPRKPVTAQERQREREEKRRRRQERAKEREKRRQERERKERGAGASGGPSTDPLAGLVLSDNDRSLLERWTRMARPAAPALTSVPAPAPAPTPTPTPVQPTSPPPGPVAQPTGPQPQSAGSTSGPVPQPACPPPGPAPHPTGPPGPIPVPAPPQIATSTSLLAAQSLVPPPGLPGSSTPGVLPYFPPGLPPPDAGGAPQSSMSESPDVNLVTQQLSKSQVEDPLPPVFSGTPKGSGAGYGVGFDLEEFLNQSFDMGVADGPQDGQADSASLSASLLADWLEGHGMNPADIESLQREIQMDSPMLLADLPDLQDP

Regarding `O=C(O[C@@H]1Cc2c(O)cc(O)cc2O[C@@H]1c1cc(O)c(O)c(O)c1)c1cc(O)c(O)c(O)c1`, in assay [1], the parasite load remaining is 87.1% (inactive). Besides, the viability in assay [1] was 76.9%; in assay [10] (at 0.000305 µM, OCI-C5x cells, with rucaparib 10 µM, 100% = cells with rucaparib alone), 112% (inactive); in assay [10] (at 0.000305 µM, OCI-C5x cells, without rucaparib), 121% (inactive); in assay [10] (at 0.000305 µM, OCI-P5x cells, with rucaparib 20 µM, 100% = cells with rucaparib alone), 103% (inactive); in [10] (at 0.000305 µM, OCI-P5x cells, without rucaparib) it was 104% (inactive); in assay [10] (at 0.00122 µM, OCI-C5x cells, with rucaparib 10 µM, 100% = cells with rucaparib alone) it was 120% (inactive). Also, the viability in assay [10] (at 0.00122 µM, OCI-C5x cells, without rucaparib) was 118% (inactive); in [10] (at 0.00122 µM, OCI-P5x cells, with rucaparib 20 µM, 100% = cells with rucaparib alone), 73.5% (active); in assay [10] (at 0.00122 µM, OCI-P5x cells, without rucaparib) it was 91% (active); in assay [10] (at 0.00488 µM, OCI-C5x cells, with rucaparib 10 µM, 100% = cells with rucaparib alone), 123% (inactive); in assay [10] (at 0.00488 µM, OCI-C5x cells, without rucaparib), 116% (inactive); in assay [10] (at 0.00488 µM, OCI-P5x cells, with rucaparib 20 µM, 100% = cells with rucaparib alone), 90.4% (active). Besides, the viability in [10] (at 0.00488 µM, OCI-P5x cells, without rucaparib) was 107% (inactive); in assay [10] (at 0.0195 µM, OCI-C5x cells, with rucaparib 10 µM, 100% = cells with rucaparib alone) it was 104% (inactive); in assay [10] (at 0.0195 µM, OCI-C5x cells, without rucaparib), 117% (inactive); in [10] (at 0.0195 µM, OCI-P5x cells, with rucaparib 20 µM, 100% = cells with rucaparib alone) it was 82.9% (active); in assay [10] (at 0.0195 µM, OCI-P5x cells, without rucaparib), 100% (inactive); in assay [10] (at 0.0781 µM, OCI-C5x cells, with rucaparib 10 µM, 100% = cells with rucaparib alone), 118% (inactive). Moreover, the viability in assay [10] (at 0.0781 µM, OCI-C5x cells, without rucaparib) is 119% (inactive); in assay [10] (at 0.0781 µM, OCI-P5x cells, with rucaparib 20 µM, 100% = cells with rucaparib alone) it was 96.1% (active); in assay [10] (at 0.0781 µM, OCI-P5x cells, without rucaparib), 106% (inactive); in assay [10] (at 0.313 µM, OCI-C5x cells, with rucaparib 10 µM, 100% = cells with rucaparib alone) it was 109% (inactive); in assay [10] (at 0.313 µM, OCI-C5x cells, without rucaparib) it was 120% (inactive); in assay [10] (at 0.313 µM, OCI-P5x cells, with rucaparib 20 µM, 100% = cells with rucaparib alone), 94.4% (active). Besides, the viability in assay [10] (at 0.313 µM, OCI-P5x cells, without rucaparib) was 110% (inactive); in assay [10] (at 1.25 µM, OCI-C5x cells, with rucaparib 10 µM, 100% = cells with rucaparib alone) it was 111% (inactive); in assay [10] (at 1.25 µM, OCI-C5x cells, without rucaparib), 108% (inactive); in assay [10] (at 1.25 µM, OCI-P5x cells, with rucaparib 20 µM, 100% = cells with rucaparib alone), 97.8% (active); in [10] (at 1.25 µM, OCI-P5x cells, without rucaparib), 104% (inactive); in assay [10] (at 5 µM, OCI-C5x cells, with rucaparib 10 µM, 100% = cells with rucaparib alone), 117% (inactive). For the same compound, the viability in assay [10] (at 5 µM, OCI-C5x cells, without rucaparib) was 114% (inactive); in [10] (at 5 µM, OCI-P5x cells, with rucaparib 20 µM, 100% = cells with rucaparib alone), 89.7% (active); in assay [10] (at 5 µM, OCI-P5x cells, without rucaparib), 92.1% (active). The fluorescence ratio was 0.63 (active) in assay [2] and 0.8 (active) in assay [5]. The results for the inhibition in assay [3], in [4] and in assay [6] were -3.56% (inactive), 32.2% (active) and 15.4% (inactive), respectively. Besides, the mean signal in [7] was 222 (inactive). For the same compound, the red/green cell ratio (normalised) in assay [8] is 1.15 (inactive). For the same compound, the normalised cell number in [8] (setting [14]) is 0.79; in [8] (setting [15]) it was 0.91. Besides, the results for the fold change in [9] (setting [16]) and in [9] (setting [17]) were 0.998 (inactive) and 0.749, respectively. For the same compound, the cell count in [9] (setting [18]) was 5870; in assay [9] (setting [19]) it was 5880. The luciferase signal in assay [11] was 48 AU (inactive).
On to `CON=C(C(=O)NC1C(=O)N2C(C(=O)O)=C(COC(C)=O)CSC12)c1csc(N)n1` (stereo unspecified), for which, in assay [1], the parasite load remaining was 73.2% (inactive). Besides, in [1], the viability was 130%. The fluorescence ratio in assay [2] and in assay [5] was 1.03 (inactive) throughout. Moreover, the inhibition in assay [3] is 4.09% (inactive); in assay [4] it was 36.1% (active); in assay [6], -1.56% (inactive). Further, the fold change in assay [9] (setting [16]) is 0.991 (inactive); in [9] (setting [17]), 2.86. Also, the cell count in assay [9] (setting [18]) amounted to 11400; in assay [9] (setting [19]), 11500. In assay [12], the z-score was 0.145 (inactive). For the same compound, the log fold change Tl+ flux in the assay on F380Y is -0.0263 (inactive); in the assay on F380Y/beta2Delta, 0.0186 (inactive); in assay [13] it was -0.0048 (inactive); in the assay with R275C it was 0.0263 (inactive); with R275C/beta1 it was -0.0272 (inactive); in the assay on R275C/beta2Delta, -0.0298 (inactive).
`COc1ccc2c(=O)c(OC)c(-c3ccccc3)oc2c1`: the inhibition in [6] is 5.12% (inactive). Also, in [8], the red/green cell ratio (normalised) was 0.95 (inactive). For the same compound, the normalised cell number in assay [8] (setting [14]) is 1.07; in [8] (setting [15]), 1.02.
The like results for `COc1ccc(-c2cc(=O)c3c(O)cc(O)c(-c4cc(-c5cc(=O)c6c(O)cc(O)cc6o5)ccc4OC)c3o2)cc1` were, in that order, 10.8% (inactive), 0.98 (inactive), 0.79 and 0.78.
The like results for `COc1cccc(-c2cc(=O)c3ccc(OC)cc3o2)c1` were, in that order, -2.44% (inactive), 1.01 (inactive), 1.02 and 1.03.
Take `CC1CC[C@@]2(OC1)O[C@H]1CC3C4CC[C@@H]5C[C@@H](O)CC[C@]5(C)C4CC[C@]3(C)[C@H]1[C@@H]2C` (stereo partly specified): the inhibition in [6] was -2.11% (inactive). Further, the red/green cell ratio (normalised) in [8] was 1.16 (inactive). Further, the normalised cell number in assay [8] (setting [14]) came out at 1.03; in assay [8] (setting [15]), 1.2.
The like results for `COc1cc(OC)c2c(=O)cc(-c3ccccc3)oc2c1` were, in that order, 13.7% (inactive), 0.95 (inactive), 1.06 and 1.01.
